For eight compounds, composite z-score and z-score results are on record in PubChem BioAssay.

The source made the active and inactive calls. Unless noted, how the calls were made is not given here.

Assay [1] has as its system Wnt5a (protein binding on small-molecule microarray). Briefly: small molecules binding Wnt5a protein – biophysical, small-molecule microarray, 635/667 nm fluorescence, primary screen (AID 1142).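 Further: fluorescence read at 667 nm with signal to noise per printed feature.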 As to conditions: 635 nm fluorescence, higher = more signal.
Assay [2] is described as follows: ATP-based viability of Huh7 replicon cells – cell-based, CellTiter-Glo luminescence, basal, 48 h, cytotoxicity control for HCV replication inhibitor project, primary screen (AID 1143).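 Further: Huh7 hepatoma cells carrying a hepatitis C replication reporter with no stimulus; test concentration not given here.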 As to conditions: higher = more signal, called active from +8 up or from −8 down. In general terms: Replicon systems follow genome replication, usually without infectious particles.

Assay [3] in a line: Pseudomonas biofilm growth suppression – PAO1 strain, BacTiter-Glo luminescence, LB-PBS, primary screen (AID 1144). As to conditions: P. aeruginosa PAO1 biofilm, 12 h, higher = more signal.
Assay [4] can be described thus: basal CRE-LacZ reporter activity in PC12 – cell-based, unstimulated, primary screen (AID 1145). As to conditions: no forskolin, luminescence, 4.5 h, higher = more signal, called active from +8 up or from −8 down.
A short description of assay [5]: forskolin-driven CRE-LacZ activity in PC12 – cell-based, CRE-LacZ reporter, forskolin-stimulated, primary screen (AID 1146).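 Further: PC12 cells with 6xCRE LacZ reporter stimulated by forskolin 10 µM; beta-galactosidase reporter signal reflecting CREB driven transcription.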 As to conditions: luminescence, 4.5 h, higher = more signal, called active from +8 up or from −8 down.
In assay [6] the target is Streptavidin (Streptomyces avidinii) (UniProt P22629). Briefly: compounds binding control protein streptavidin – biophysical, small-molecule microarray, 635/667 nm fluorescence, artefact control for SMM compound annotation, primary screen (AID 1147).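 Further: signal reflects streptavidin binding to arrayed compounds as a control protein.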 As to conditions: higher = more signal.
Assay [7] in a line: probe aInhba binding on compound microarray – biochemical, small-molecule microarray, 635/667 nm fluorescence, primary screen (AID 1148).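 Further: score merges 667nm spot fluorescence with signal-to-noise for antibody binding to printed compounds.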 As to conditions: higher = more signal.
Assay [8] has as its target Torsin-1A (Homo sapiens) (UniProt O14656). Briefly: TOR1A wild-type binding on microarray – cell lysate, small-molecule microarray, lysate, 635/667 nm, primary screen (AID 1149). As to conditions: COS7 hTOR1A-WT lysate, 635 nm fluorescence, higher = more signal.
Assay [9] shares this target. Briefly: torsin A mutant lysate binding on microarrays – cell lysate, small-molecule microarray, COS7 lysate, 635/667 nm fluorescence, primary screen (AID 1150).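 Further: score pools 667 nm emission and signal to noise measuring lysate protein binding.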 As to conditions: COS7 hTOR1A mutant lysate, 635 nm fluorescence, higher = more signal.
The test system of assay [10] is Sonic hedgehog protein (Shh). Briefly: Sonic hedgehog microarray binding compounds – biochemical, small-molecule microarray, 635/667 nm fluorescence, primary screen (AID 1151).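 Further: Shh protein binding to compounds spotted on small-molecule microarray slides; score combines spot fluorescence intensity with signal-to-noise across triplicate slides.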 As to conditions: 635 nm fluorescence, higher = more signal.
Assay [11] is described as follows: optical density shifts of acrAB sulA E. coli – strain DRC41, OD650, 48 h, E. coli filamentation inducer project, primary screen (AID 1152).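 Further: E. coli MC1000 strain DRC41 lacking acrAB efflux pump and sulA.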 As to conditions: higher = more signal, called active from +8 up or from −8 down.
A short description of assay [12]: probe aLefty1 binding on compound microarray – biochemical, small-molecule microarray, 635/667 nm fluorescence, primary screen (AID 1153).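 Further: score merges spot fluorescence with signal-to-noise ratio from the scanned slide images.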 As to conditions: higher = more signal.
The nature of assay [13]: plasmodial surface anion channel blockers, osmotic lysis – cell-based, P. falciparum Indochina, OD700, 1 h, primary screen (AID 1154). As to conditions: P. falciparum Indochina infected RBC osmotic lysis, higher = more signal, called active from +8 up or from −8 down.
A short description of assay [14]: plasmodial surface anion channel blockers, osmotic lysis – cell-based, P. falciparum Indochina, OD700, 2 h, primary screen (AID 1155).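 Further: lysis reports solute entry through the parasite surface anion channel PSAC.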 As to conditions: P. falciparum Indochina infected erythrocytes, higher = more signal, called active from +8 up or from −8 down.
Assay [15] in a line: changes in parasitized red cell lysis, either direction – P. falciparum Indochina, OD700, 3 h, PSAC antagonist project, primary screen (AID 1156). As to conditions: P. falciparum-infected erythrocytes, osmotic lysis, higher = more signal, called active from +8 up or from −8 down.
Assay [16] in a line: plasmodial surface anion channel blockers, osmotic lysis – cell-based, P. falciparum Indochina, OD700, 18 h, primary screen (AID 1157). As to conditions: P. falciparum Indochina infected erythrocytes, osmotic lysis OD700, 18 h; higher = more signal, called active from +8 up or from −8 down.
A short description of assay [17]: S6 kinase pathway phospho-S6 level changes – cell-based, A549, cytoblot, luminescence, serum-stimulated, primary screen (AID 1158).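 Further: serum-stimulated A549 lung adenocarcinoma cells; signal is phosphorylated S6 detected by cytoblot immunostaining with HRP secondary.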 As to conditions: 5 h, higher = more signal.
Assay [18] addresses NADPH oxidase 2 (Homo sapiens) (UniProt P04839). Briefly: compounds shifting NOX2 Amplex Red fluorescence – cell-based, HEK293-NOX2, PMA-stimulated, NOX inhibitor project, primary screen (AID 1159). Further: test concentration not given here. As to conditions: 45 min, higher = more signal, called active from +8 up or from −8 down.
For assay [19], the target named is NADPH oxidase 4 (Homo sapiens) (UniProt Q9NPH5). Briefly: compounds shifting NOX4 Amplex Red fluorescence – cell-based, HEK293-NOX4, tetracycline-induced, NOX inhibitor project, primary screen (AID 1160). As to conditions: HEK293-NOX4, Amplex Red H2O2 fluorescence, 45 min; higher = more signal, called active from +8 up or from −8 down.
For assay [20], the target named is NADPH oxidase 5 (Homo sapiens) (UniProt Q96PH1). Briefly: compounds shifting NOX5 Amplex Red fluorescence – cell-based, HEK293-NOX5, NOX inhibitor project, primary screen (AID 1161). As to conditions: HEK293-NOX5, ionomycin, 45 min, higher = more signal.
Sequence of NADPH oxidase 5 (Homo sapiens) (Q96PH1 whole entry, looked up): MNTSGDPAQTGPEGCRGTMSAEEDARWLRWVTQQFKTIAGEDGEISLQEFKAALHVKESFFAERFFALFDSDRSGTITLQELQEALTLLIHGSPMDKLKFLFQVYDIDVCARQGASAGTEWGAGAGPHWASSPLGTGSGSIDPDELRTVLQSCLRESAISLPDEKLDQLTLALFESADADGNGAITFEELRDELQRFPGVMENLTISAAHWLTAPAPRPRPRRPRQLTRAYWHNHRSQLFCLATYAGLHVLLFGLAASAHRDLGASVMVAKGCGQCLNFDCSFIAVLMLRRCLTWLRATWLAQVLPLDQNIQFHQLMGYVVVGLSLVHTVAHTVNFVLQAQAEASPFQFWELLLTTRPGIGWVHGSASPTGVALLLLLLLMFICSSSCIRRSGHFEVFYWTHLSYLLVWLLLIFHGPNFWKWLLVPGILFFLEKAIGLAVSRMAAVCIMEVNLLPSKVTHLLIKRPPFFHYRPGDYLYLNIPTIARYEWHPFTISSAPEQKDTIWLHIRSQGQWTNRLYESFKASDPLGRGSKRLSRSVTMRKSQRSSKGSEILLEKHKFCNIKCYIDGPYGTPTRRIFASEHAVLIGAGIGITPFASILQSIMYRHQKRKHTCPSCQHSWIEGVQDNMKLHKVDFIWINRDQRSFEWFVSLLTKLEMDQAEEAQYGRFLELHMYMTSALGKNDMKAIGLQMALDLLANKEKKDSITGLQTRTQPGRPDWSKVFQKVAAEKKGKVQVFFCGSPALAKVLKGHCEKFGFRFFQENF

Sequence of NADPH oxidase 4 (Homo sapiens) (Q9NPH5 whole entry, looked up): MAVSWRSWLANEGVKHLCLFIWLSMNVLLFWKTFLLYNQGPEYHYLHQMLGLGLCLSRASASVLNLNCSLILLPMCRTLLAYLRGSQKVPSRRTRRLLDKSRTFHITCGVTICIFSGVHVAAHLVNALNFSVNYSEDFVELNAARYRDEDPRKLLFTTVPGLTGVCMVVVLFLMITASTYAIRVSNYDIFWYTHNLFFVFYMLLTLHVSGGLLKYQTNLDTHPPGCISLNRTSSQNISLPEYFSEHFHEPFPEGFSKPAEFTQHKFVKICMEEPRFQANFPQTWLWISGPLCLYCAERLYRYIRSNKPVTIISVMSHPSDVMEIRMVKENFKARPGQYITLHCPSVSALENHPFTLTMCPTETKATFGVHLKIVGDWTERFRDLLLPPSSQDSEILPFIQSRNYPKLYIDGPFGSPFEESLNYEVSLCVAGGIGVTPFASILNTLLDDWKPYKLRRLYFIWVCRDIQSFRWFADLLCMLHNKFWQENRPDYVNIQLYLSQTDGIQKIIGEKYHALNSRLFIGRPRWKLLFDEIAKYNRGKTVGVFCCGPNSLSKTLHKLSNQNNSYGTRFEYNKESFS
Sequence of Torsin-1A (Homo sapiens) (O14656 whole entry, looked up): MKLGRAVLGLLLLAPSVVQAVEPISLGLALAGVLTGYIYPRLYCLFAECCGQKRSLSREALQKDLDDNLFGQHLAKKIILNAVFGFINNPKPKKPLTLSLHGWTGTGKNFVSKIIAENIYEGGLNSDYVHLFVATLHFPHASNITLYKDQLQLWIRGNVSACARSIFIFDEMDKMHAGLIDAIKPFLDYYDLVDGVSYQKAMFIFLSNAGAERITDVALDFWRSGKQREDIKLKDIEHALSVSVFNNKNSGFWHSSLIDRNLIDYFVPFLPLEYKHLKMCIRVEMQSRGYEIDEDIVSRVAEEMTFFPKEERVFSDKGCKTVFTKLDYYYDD
Sequence of NADPH oxidase 2 (Homo sapiens) (P04839 whole entry, looked up): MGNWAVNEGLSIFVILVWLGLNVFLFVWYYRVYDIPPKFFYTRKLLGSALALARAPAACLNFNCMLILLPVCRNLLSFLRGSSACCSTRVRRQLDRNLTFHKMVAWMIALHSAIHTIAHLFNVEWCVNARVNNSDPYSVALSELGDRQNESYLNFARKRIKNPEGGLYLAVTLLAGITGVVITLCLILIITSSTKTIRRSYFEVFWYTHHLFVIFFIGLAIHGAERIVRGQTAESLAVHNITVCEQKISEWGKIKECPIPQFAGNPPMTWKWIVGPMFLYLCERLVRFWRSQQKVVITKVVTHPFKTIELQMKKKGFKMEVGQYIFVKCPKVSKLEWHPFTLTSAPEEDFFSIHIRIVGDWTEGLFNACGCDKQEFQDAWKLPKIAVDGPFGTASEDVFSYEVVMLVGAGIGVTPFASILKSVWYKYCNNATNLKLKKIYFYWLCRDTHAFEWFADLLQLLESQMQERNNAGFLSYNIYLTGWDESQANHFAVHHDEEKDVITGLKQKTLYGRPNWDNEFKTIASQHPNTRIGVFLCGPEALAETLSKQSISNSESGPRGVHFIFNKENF
Sequence of Streptavidin (Streptomyces avidinii) (P22629 whole entry, looked up): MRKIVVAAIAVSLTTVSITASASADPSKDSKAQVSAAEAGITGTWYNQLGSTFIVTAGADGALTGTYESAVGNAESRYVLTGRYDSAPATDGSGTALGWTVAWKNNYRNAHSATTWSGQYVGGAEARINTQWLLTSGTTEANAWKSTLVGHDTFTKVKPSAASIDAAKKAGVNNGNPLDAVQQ

`COC(=O)[C@@H]1CC[C@H](C)[C@@H](c2ccc(C)cc2)N1C(=O)c1ccc(C=NOC(C)CN2CCCCc3nc(C)c(C)cc32)cc1` (stereo not given in full): the composite z-score in [1] was 0.595; in [6], 0.48; in assay [7], -0.0791; with Torsin-1A (Homo sapiens) [8], -0.269; in the assay with Torsin-1A (Homo sapiens) [9], -0.332; in [10] it was 0.328. In assay [12], the composite z-score was -0.0449. Besides, the z-score is -3.62 (inactive) in assay [2]; -0.356 (inactive) in assay [3]; 1.81 (inactive) in assay [4]; 1 (inactive) in assay [5]; 0.173 (inactive) in [11]; 1.21 (inactive) in [13]. Also, the z-score in assay [14] is 0.369 (inactive); in assay [15], 1.03 (inactive); in [16] it was 0.367 (inactive); in assay [17] it was -0.122; in assay [18], -0.202 (inactive); in assay [19] it was -1.62 (inactive). Moreover, the z-score in assay [20] came to 0.64.

For `CC(CCN1CCCCc2nc(C)c(C)cc21)=NOC(C)CN1CCCCc2nc(C)c(C)cc21` (stereo not given), the composite z-score worked out at 0.183 in [1]; 1.1 in [6]; 0.0528 in [7]; 2.88 in the assay with Torsin-1A (Homo sapiens) [8]; 2.32 with Torsin-1A (Homo sapiens) [9]; 1.69 in assay [10]. This compound also showed a composite z-score in assay [12] of 0.235. For the same compound, the z-score in assay [2] was -2.16 (inactive); in [3], 0.483 (inactive); in assay [4], 0.187 (inactive); in assay [5], 0.907 (inactive); in assay [11], -2.08 (inactive); in [13] it was 1.38 (inactive). The z-score in assay [14] was 0.329 (inactive); in assay [15], 0.964 (inactive); in assay [16], 0.587 (inactive); in assay [17] it was -0.839; in assay [18], -1.47 (inactive); in [19] it was -3.07 (inactive). Moreover, the z-score in [20] was -1.31.

`CCN1C(=O)[C@H]2[C@H]3[C@H](O)C=CC(=O)[C@@H]3CC[C@H]2C1=O`: the composite z-score in [1] is 0.213; in [6], 0.232; in assay [7] it was -0.0759; with Torsin-1A (Homo sapiens) [8] it was 0.0994; with Torsin-1A (Homo sapiens) [9] it was 0.546; in [10], 0.62. Besides, in [12], the composite z-score is -0.265. Moreover, the z-score was 0.148 (inactive) in assay [2]; 0.465 (inactive) in assay [3]; 0.342 (inactive) in assay [4]; 0.069 (inactive) in assay [5]; -0.474 (inactive) in assay [11]; -0.441 (inactive) in [13]. In addition, the z-score is -0.343 (inactive) in [14]; -0.795 (inactive) in [15]; -0.21 (inactive) in assay [16]; 0.176 in [17]; 0.0244 (inactive) in assay [18]; -0.0152 (inactive) in assay [19]. In [20], the z-score was -0.204.

Consider `CC(C)=CCCC(C)=CCON=C1C[C@@H](O)[C@@H](O)[C@@H]2[C@@H]3C(=O)N(C[C@@H]4CCCO4)C(=O)[C@@H]3CC[C@@H]12`, for which the composite z-score in assay [1] was 0.311; in assay [6], -0.0996; in assay [7], -0.0933; with Torsin-1A (Homo sapiens) [8], 2.06; in the assay with Torsin-1A (Homo sapiens) [9] it was 2.01; in [10], 1.73. This compound gave a composite z-score in [12] of 0.0371. Also, the z-score in [2] was -0.678 (inactive); in assay [3] it was 0.518 (inactive); in assay [4], -0.659 (inactive); in assay [5] it was -0.227 (inactive); in [11], 0.381 (inactive); in assay [13], 1.53 (inactive). For the same compound, the z-score in [14] is 0.767 (inactive); in assay [15], 0.369 (inactive); in assay [16] it was 0.549 (inactive); in [17] it was -0.622; in assay [18] it was 0.752 (inactive); in assay [19], 0.604 (inactive). In addition, the z-score in [20] came to 0.0838.

As to `N#Cc1ccc(NN2C(C(O)c3cccc4ccccc34)C=CC3C(=O)N(c4ccccc4)C(=O)C32)cc1` (stereo not given), the composite z-score was 0.305 in assay [1]; 1.75 in [6]; 0.49 in assay [7]; 0.612 in the assay with Torsin-1A (Homo sapiens) [8]; 0.358 in the assay with Torsin-1A (Homo sapiens) [9]; -0.335 in assay [10]. In addition, the composite z-score in [12] was 0.696. Moreover, the z-score is 0.128 (inactive) in assay [2]; -0.811 (inactive) in assay [3]; -0.708 (inactive) in assay [4]; -0.302 (inactive) in assay [5]; -0.499 (inactive) in assay [11]; 12.6 (active) in assay [13]. The z-score in [14] is 2.68 (inactive); in assay [15] it was 1.33 (inactive); in assay [16], 1.44 (inactive); in assay [17], -0.067; in assay [18], -1.58 (inactive); in [19], -3.65 (inactive). The z-score in [20] is -3.57.

Turning to `C=CC[C@]1(C(=O)NCc2ccccc2)N=C(c2ccc(OCCCO)cc2)O[C@H]1c1ccccc1`, the composite z-score in assay [1] was -0.2; in [6], -0.134; in assay [7], -0.003; with Torsin-1A (Homo sapiens) [8], 1.04; with Torsin-1A (Homo sapiens) [9] it was 1.39; in assay [10] it was -0.872. This compound also yielded a composite z-score in [12] of 0.398. Also, the z-score in assay [2] was -4.19 (inactive); in [3] it was -0.71 (inactive); in [4], 0.848 (inactive); in [5] it was 1.34 (inactive); in [11] it was -0.0491 (inactive); in assay [13], 14.6 (active). Moreover, the z-score in assay [14] is 1.83 (inactive); in assay [15] it was 0.668 (inactive); in assay [16], 1.26 (inactive); in assay [17] it was -0.0429; in assay [18] it was -2.86 (inactive); in [19] it was -0.495 (inactive). The z-score in assay [20] was -1.96.

On to `COc1ccc(O[C@H]2C=C[C@@H](c3ccccc3)O[C@@H]2COC(=O)CCC(C)=NOCC[C@@H]2C=C[C@H](OC(C)=O)[C@@H](COC(C)=O)O2)cc1`, for which the composite z-score in assay [1] is -0.0096; in assay [6] it was 0.0903; in assay [7] it was -0.0736; with Torsin-1A (Homo sapiens) [8], 1.56; with Torsin-1A (Homo sapiens) [9], 0.43; in [10], 0.661. The composite z-score in assay [12] was -0.0176. Besides, the z-score in [2] is -1.06 (inactive); in assay [3], 0.57 (inactive); in [4], 0.918 (inactive); in assay [5] it was 0.378 (inactive); in [11], -0.445 (inactive); in assay [13], 8.07 (active). Further, the z-score is 1.2 (inactive) in assay [14]; 1 (inactive) in assay [15]; 0.588 (inactive) in assay [16]; -0.268 in assay [17]; -1.64 (inactive) in [18]; -0.327 (inactive) in assay [19]. Also, in [20], the z-score was -2.19.

Turning to `COC(=O)c1c(CC[C@@H](CO)NC(=O)N[C@H](Cc2ccccc2)Cn2cc(-c3ccccc3N)nn2)oc(C(C)=O)c1C(=O)OC`, the composite z-score in assay [1] was -0.0029; in assay [6], 2.14; in [7] it was 0.449; in the assay with Torsin-1A (Homo sapiens) [8] it was 0.481; with Torsin-1A (Homo sapiens) [9], 0.794; in assay [10] it was 0.352. The compound also came in with a composite z-score in assay [12] of 0.5. For the same compound, the z-score in assay [2] was -0.145 (inactive); in assay [3], 0.41 (inactive); in assay [4] it was 3.84 (inactive); in assay [5] it was -0.687 (inactive); in assay [11] it was 0.144 (inactive); in [13], 29.7 (active). In addition, the z-score was 15.5 (active) in assay [14]; 0.845 (inactive) in assay [15]; 1.73 (inactive) in [16]; 0.211 in [17]; -2.69 (inactive) in assay [18]; 0.681 (inactive) in [19]. Also, in [20], the z-score was 1.74.
